The campaign covered roughly 220,000 compounds. About 2,000 (0.91%) were called active. Not shown: some 2% with an inconclusive outcome. The list is a sample of the results. Potency and affinity values are given separately. A number with no mark means an inactive call. Cut-off read from the data, not from the text of the source: inconclusive = inhibition above about 80% without an active follow-up result; inactive = below that; test concentration not stated here.
experiment: M. tuberculosis H37Rv growth inhibitors, H37Rv strain (AID 1626); settings: hits give high values, concentration not given here;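 note: bacteria incubated seven days before Alamar blue readout; 0% = bacteria only wells and 100% = bacteria with antibiotic wells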

With `COc1ccc(C(=O)c2ccc3oc(-c4ccc(OC)cc4)c(C#CCCO)c3c2)cc1` as the molecule, how does the inhibition read?
Its inhibition is 6.95%.

For `Cc1ccccc1NC(=O)c1ccc(F)c(S(=O)(=O)N2CCCCC2)c1`, which inhibition is on record?
Its inhibition is -2.34%.

For `CCn1cc(Br)c(C(=O)Nc2ccc(F)c(Cl)c2)n1`, which inhibition is on record?
The inhibition was -11.6%.

With `CCOCCCNC(=O)c1ccc(NC(C)=O)cc1` as the molecule, how does the inhibition read?
Its inhibition is -8.03%.

Which inhibition does the source give for `CC(=O)C1=C(O)C(=O)N(C)C1c1ccccc1F` (configuration not stated) here?
Its inhibition is 0.41%.

For `CN(C[C@H](Cc1ccccc1)N(C[C@H](CC1CCCCC1)N(CCc1ccccc1)N=O)N=O)N=O`, which inhibition is on record?
Its inhibition is -1.37%.

For `CC(C)Sc1ncc(S(=O)(=O)c2ccccc2)c(=O)[nH]1`, which inhibition is on record?
The inhibition was -2.21%.

For `C=CCn1c(O)c(C(C)=Nc2ccc(NC(C)=O)cc2)c(=O)[nH]c1=O`, which inhibition is on record?
Its inhibition is -0.17%.

For `CCCCn1c(O)c(C(CC)=Nc2ccc(C(=O)O)cc2)c(=O)[nH]c1=O`, which inhibition is on record?
Its inhibition is -1.19%.

With `CCCCn1c(O)c(C(CC)=Nc2ccc3c(c2)CCC3)c(=O)[nH]c1=O` as the molecule, how does the inhibition read?
The inhibition was 74.9%.

With `CCCCn1c(O)c(C(C)=Nc2ccc(C(=O)O)cc2)c(=O)[nH]c1=O` as the molecule, how does the inhibition read?
Its inhibition is -16.2%.

Which inhibition does the source give for `CCCCn1c(O)c(C(C)=Nc2ccc3c(c2)CCC3)c(=O)[nH]c1=O` here?
The inhibition was 7.92%.

For `C=CCn1c(O)c(C(C)=Nc2ccc3c(c2)CCC3)c(=O)[nH]c1=O`, which inhibition is on record?
The inhibition was 54.5%.

For `CCCCn1c(O)c(C(CC)=Nc2ccc(OC)cc2OC)c(=O)[nH]c1=O`, which inhibition is on record?
Its inhibition is -1.05%.

Which inhibition does the source give for `C=CCn1c(O)c(C(C)=Nc2ccc(C(=O)O)cc2)c(=O)[nH]c1=O` here?
The inhibition was -11.5%.

For `O=C(O)CC(CNS(=O)(=O)c1cccc2nsnc12)c1ccccc1` (configuration not stated), which inhibition is on record?
Its inhibition is 2.51%.

For `O=C1CC(c2nc3ccccc3[nH]2)CN1c1cccc(C(F)(F)F)c1` (configuration not stated), which inhibition is on record?
The inhibition was 2.87%.

Which inhibition does the source give for `CN1CCN(C(=S)c2ccc(-c3cccc(Cl)c3Cl)o2)CC1` here?
The inhibition was 2.93%.

Which inhibition does the source give for `Nc1c(Cl)ncnc1N/N=C/c1cccnc1` here?
The inhibition was 3.93%.

For `Cn1c(N2CCOCC2)cc(=O)n(C)c1=O`, which inhibition is on record?
The inhibition was -3.19%.

For `COc1ccc(CCNC(=O)CSCc2ccc([N+](=O)[O-])cc2)cc1OC`, which inhibition is on record?
Its inhibition is -5.73%.

With `CCN(CC)c1ccc(C(=O)OCC(=O)Nc2ccc3[nH]c(=O)[nH]c3c2)cc1` as the molecule, how does the inhibition read?
Its inhibition is 6.23%.

For `O=C(Nc1ccc(Br)cc1)C1CCCN(S(=O)(=O)c2cccnc2)C1` (configuration not stated), which inhibition is on record?
Its inhibition is -3.26%.

With `C=CCn1c(CNC(=O)c2ccco2)nnc1SCC(=O)Nc1cccc(F)c1` as the molecule, how does the inhibition read?
The inhibition was 2.84%.

For `CCn1c(SCc2nc3ccccc3c(=O)[nH]2)nc2ccccc21`, which inhibition is on record?
The inhibition was 11.6%.

For `COc1ccc2nc(N3CCC(O)CC3)c(C#N)cc2c1`, which inhibition is on record?
The inhibition was 1.43%.

Which inhibition does the source give for `COc1ccc2cc(C#N)c(N3CCN(C(=O)c4ccccc4C)CC3)nc2c1` here?
Its inhibition is 7.93%.

With `CC(C)CCNC(=O)CCn1c(=S)oc2ccccc21` as the molecule, how does the inhibition read?
Its inhibition is -7.67%.

Which inhibition does the source give for `CC(=O)c1ccc(NC(=O)C(C)N2CCN(C/C=C/c3ccccc3)CC2)cc1` (configuration not stated) here?
Its inhibition is 53.1%.

Which inhibition does the source give for `Fc1ccc(CSc2nnc(-c3cccnc3)n2Cc2ccco2)cc1` here?
The inhibition was -3.79%.

With `CCCc1nc2c(sc3nc4c(cc32)COC(C)(C)C4)c(=O)n1Cc1ccco1` as the molecule, how does the inhibition read?
The inhibition was -1.51%.

With `CCCCOC(=O)Nc1sc2c(c1C(=O)OC)CCC2` as the molecule, how does the inhibition read?
The inhibition was -0.74%.

For `S=c1[nH]nc(CSCc2ccccc2Cl)n1C1CCCCC1`, which inhibition is on record?
Its inhibition is 4.24%.

For `C#CCOCCOCCOCCNc1nc(N2CCN(C(=O)[C@H](Cc3cc4ccccc4[nH]3)n3cc(C(N)CC(C)C)nn3)CC2)nc(N2CCN(C(=O)[C@H](CCC(=O)O)n3cc(C(N)[C@H](C)CC)nn3)CC2)n1` (some centres not stated), which inhibition is on record?
The inhibition was -7.16%.

Which inhibition does the source give for `C#CCOCCOCCOCCNc1nc(N2CCN(C(=O)[C@H](CCCCN)n3cc([C@@H](N)CC(C)C)nn3)CC2)nc(N2CCN(C(=O)[C@H](Cc3cc4ccccc4[nH]3)n3cc([C@@H](N)Cc4ccc(O)cc4)nn3)CC2)n1` here?
The inhibition was 59%.

With `C#CCOCCOCCOCCNc1nc(N2CCOCC2)nc(N2CCN(C(=O)[C@H](Cc3cc4ccccc4[nH]3)n3cc([C@@H](N)CC(C)C)nn3)CC2)n1` as the molecule, how does the inhibition read?
The inhibition was -3.36%.

With `C#CCOCCOCCOCCNc1nc(N2CCN(C(=O)[C@H]([C@@H](C)CC)n3cc([C@@H](N)CC(C)C)nn3)CC2)nc(N2CCN(C(=O)[C@H](Cc3cc4ccccc4[nH]3)n3cc([C@@H](N)C(C)CC)nn3)CC2)n1` (some centres not stated) as the molecule, how does the inhibition read?
The inhibition was 45.6%.

For `C#CCOCCOCCOCCNc1nc(N2CCN(C(=O)[C@H]([C@@H](C)CC)n3cc([C@@H](N)CC(C)C)nn3)CC2)nc(N2CCN(C(=O)[C@H](Cc3cc4ccccc4[nH]3)n3cc([C@@H](N)CC(C)C)nn3)CC2)n1`, which inhibition is on record?
The inhibition was 33.5%.

For `C#CCOCCOCCOCCNc1nc(N2CCOCC2)nc(N2CCN(C(=O)[C@H](Cc3cc4ccccc4[nH]3)n3cc([C@@H](N)Cc4ccc(O)cc4)nn3)CC2)n1`, which inhibition is on record?
The inhibition was 52%.

For `CCOC(=O)C1CCN(C(=O)COc2ccc(S(=O)(=O)N3CCCC3)cc2C)CC1`, which inhibition is on record?
The inhibition was 8.86%.

For `N/C(=N\c1nc2c(c(=O)[nH]1)CCCC2)Nc1ccc(Oc2ccccc2)cc1`, which inhibition is on record?
The inhibition was 18%.

For `Cn1c(=O)c2c(nc(CN3CCC(C(N)=O)CC3)n2Cc2c(Cl)cccc2Cl)n(C)c1=O`, which inhibition is on record?
The inhibition was -2.69%.

For `Cc1ccc(/C=C/C(=O)N2CCN(c3ccc(F)cc3)CC2)o1`, which inhibition is on record?
The inhibition was -2.28%.

For `O=C(/C=C/c1ccc(F)cc1)N1CCCN(C(=O)/C=C/c2ccc(F)cc2)CC1`, which inhibition is on record?
Its inhibition is 10.8%.

With `CCOCCn1c(SCC)nc2c1c(=O)[nH]c(=O)n2C` as the molecule, how does the inhibition read?
The inhibition was -10.1%.

With `Cc1cc(C)n(-c2nc(O)cc(=O)[nH]2)n1` as the molecule, how does the inhibition read?
The inhibition was -5.24%.

Which inhibition does the source give for `Cc1nn(-c2ccccn2)c(C)c1Oc1ccccc1O` here?
Its inhibition is 7.63%.

For `Cc1cc(C)n(-c2nnc(C)c(=O)[nH]2)n1`, which inhibition is on record?
The inhibition was -3.09%.

Which inhibition does the source give for `COc1ccc(Nc2nc(C)cc(=O)[nH]2)cc1` here?
The inhibition was -16.4%.

For `Cc1cc(C)nc(-n2nc(C)c(Oc3ccccc3O)c2C)n1`, which inhibition is on record?
Its inhibition is -0.16%.

With `Cc1cc(Nc2ccc(Cl)cc2)n(-c2cccc(Cl)c2)n1` as the molecule, how does the inhibition read?
Its inhibition is 4.87%.

With `Cc1ccc(OCC(=O)Nc2ccc(Cl)cc2C(=O)c2ccccc2)cc1` as the molecule, how does the inhibition read?
Its inhibition is -2.12%.

With `CCOc1ccc(CNC(=S)N/N=C\c2ccc([N+](=O)[O-])cc2)cc1` as the molecule, how does the inhibition read?
Its inhibition is 2.73%.

Which inhibition does the source give for `O=C(NCC(c1ccco1)N1CCCCC1)C(c1ccccc1)c1ccccc1` (configuration not stated) here?
The inhibition was 2.31%.

Which inhibition does the source give for `CC(Oc1ccc(Cl)cc1Cl)c1ccnc2nc(N3CCOCC3)nn12` (configuration not stated) here?
The inhibition was 7.65%.

With `COc1ccc(NC2c3ccccc3C(=O)N2Cc2ccco2)cc1OC` (configuration not stated) as the molecule, how does the inhibition read?
Its inhibition is 8.29%.

Which inhibition does the source give for `O=C1c2ccccc2C(Nc2ccc3nc(-c4cccnc4)[nH]c3c2)N1Cc1ccco1` (configuration not stated) here?
Its inhibition is 44%.

For `O=C1c2ccccc2C(Nc2ccc(S(=O)(=O)N3CCCCC3)cc2)N1Cc1ccco1` (configuration not stated), which inhibition is on record?
Its inhibition is 2.32%.

For `CCOc1ccccc1NC1c2ccccc2C(=O)N1Cc1ccco1` (configuration not stated), which inhibition is on record?
The inhibition was 11.3%.

With `CCOC(=O)CNC(=O)CSc1nnc(-c2ccc(OC)cc2)n1CC` as the molecule, how does the inhibition read?
Its inhibition is -3.53%.

Which inhibition does the source give for `O=C(c1ccco1)N1CCN(Cc2nc(Cc3ccccc3)no2)CC1` here?
The inhibition was -8.56%.

Which inhibition does the source give for `C#CCn1c(-c2ccccc2)ccc(C#N)c1=O` here?
Its inhibition is 8.84%.

Which inhibition does the source give for `CCn1c(-c2ccccc2)ccc(C#N)c1=O` here?
The inhibition was -9.1%.

Which inhibition does the source give for `CS(=O)(=O)N(CC(=O)Nc1cccc(Cl)c1Cl)c1ccccc1` here?
Its inhibition is -0.62%.

Which inhibition does the source give for `O=C(COC(=O)c1ccc(=O)[nH]c1)Nc1cccc(S(=O)(=O)N2CCOCC2)c1` here?
The inhibition was 9.81%.

For `CC1CCC/C(=N/NC(=O)c2ccccc2-n2cccc2)C1` (configuration not stated), which inhibition is on record?
Its inhibition is -3.77%.

For `COc1ccc(-n2c(C)cc(/C=C3\C(=O)NN(c4ccccc4)C3=O)c2C)cc1`, which inhibition is on record?
Its inhibition is 12.4%.

Which inhibition does the source give for `CC(=O)N(Cc1nc2sc(C)c(C)c2c(=O)[nH]1)C1CCCC1` here?
The inhibition was -8.34%.

Which inhibition does the source give for `Cc1sc2nc(CN(C(=O)NC3CCCCC3)C3CCCCC3)[nH]c(=O)c2c1C` here?
The inhibition was 3.17%.

For `O=C(Nc1ccncc1)c1ccc(NS(=O)(=O)c2cccc(F)c2)cc1`, which inhibition is on record?
Its inhibition is 7.32%.

With `CCN(Cc1ccccc1)c1ccc(/C=N/N2CCOCC2)cc1` as the molecule, how does the inhibition read?
Its inhibition is 2.24%.

With `NC(N)=N/N=C/c1ccccc1` as the molecule, how does the inhibition read?
Its inhibition is 12.3%.

Which inhibition does the source give for `Cc1ccccc1CN1C[C@@H]2C[C@@H](c3cn[nH]c3-c3ccccc3)N3CCC[C@@]23C1=O` here?
The inhibition was -6.92%.

Which inhibition does the source give for `O=C(Nc1ccn(Cc2ccccc2F)n1)c1ccc(COc2cc(Cl)ccc2Cl)o1` here?
Its inhibition is 10.4%.

For `O=C(Nc1ccn(Cc2c(F)c(F)cc(F)c2F)n1)c1ccc(COc2ccc(Cl)cc2Cl)o1`, which inhibition is on record?
The inhibition was 4.49%.

With `O=C(c1ccc(F)cc1F)N1CCN(c2ncccn2)CC1` as the molecule, how does the inhibition read?
The inhibition was 3.87%.

Which inhibition does the source give for `Cc1[nH]c2ccccc2c1/C=N/n1cnnc1` here?
Its inhibition is 3.82%.

For `Cc1[nH]c2ccccc2c1/C=N/O`, which inhibition is on record?
Its inhibition is 57.2%.

Which inhibition does the source give for `N#CC(C(=O)CCN1C(=O)C2CC=CCC2C1=O)c1nc2ccccc2[nH]1` (configuration not stated) here?
Its inhibition is -15.5%.

Which inhibition does the source give for `N#CC(C(=O)C1CCCCC1)c1nc2ccccc2[nH]1` (configuration not stated) here?
Its inhibition is 56.9%.

Which inhibition does the source give for `O=C(Nc1nc2ccccc2[nH]1)C1CC1` here?
The inhibition was -2.55%.

With `O=C(Nc1nc2ccccc2[nH]1)C1CCCC1` as the molecule, how does the inhibition read?
Its inhibition is -2.34%.

For `O=C(c1ccc2c(c1)OCCO2)C1CCN(C(=O)c2ccc(F)c(F)c2)CC1`, which inhibition is on record?
Its inhibition is 5.15%.

With `Cc1cc(C)c(C(=O)C[n+]2cccc(C(N)=O)c2)c(C)c1` as the molecule, how does the inhibition read?
The inhibition was -6.58%.

Which inhibition does the source give for `Cc1oc(-c2ccccc2)nc1C(=O)N1CCN(c2ccc(F)cc2)CC1` here?
The inhibition was 0.48%.

Which inhibition does the source give for `O=C1N=C(N2CCOCC2)S/C1=C\c1ccc(-c2ccccc2Cl)o1` here?
Its inhibition is 2.45%.

Which inhibition does the source give for `Cc1ccccc1-c1ccc(/C=C2/SC(N3CCOCC3)=NC2=O)o1` here?
The inhibition was -0.65%.

— PubChem BioAssay AID1626 (SRMLSC, 2009)
